Measurements from PubChem BioAssay (Tox21).
Inconclusive results are not listed. The source made the active and inactive calls. Unless noted, the call rests on the fitted dose curve; in most records, active means well fitted curve in the direction sought with a large enough effect in the repeat runs; inconclusive means weak or mixed curves; inactive means no such curve, though single readings can be large; an effect the other way counts as inactive or inconclusive.

Assays:
[1] = biological target: Progesterone receptor (Homo sapiens) (UniProt P06401); assay: qHTS assay to identify small molecule agonists of the progesterone receptor (PR) signaling pathway (AID 1346784; calls by dose curve; further: nearly all actives have a fitted effect of over 30% in size)
Outline: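 PR-UAS-bla HEK 293T cells (beta-lactamase reporter under UAS) in 2% charcoal-stripped FBS, dosed with 23 nL compound after 6 hr, incubated 16hr at 37C. LiveBLAzer B/G FRET substrate added, fluorescence read after 2 hours.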

[2] = biological target: Progesterone receptor (Homo sapiens) (UniProt P06401); assay: qHTS assay to identify small molecule antagonists of the progesterone receptor (PR) signaling pathway (AID 1346795; active means well fitted inhibition curve with a large enough effect in the signal ratio in the repeat runs, not every such curve was filed as active; the % refers to the signal ratio)
Outline: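 PR-UAS-bla HEK293T cells with beta-lactamase reporter under UAS control, in 2% charcoal-stripped FBS, treated with compounds plus 1 nM promegestone (R5020, final) for 16 hr at 37C. Read-out: FRET beta-lactamase substrate fluorescence after 2 hr at room temperature.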

[3] = qHTS assay to identify small molecule antagonists of the progesterone receptor (PR) signaling pathway - cell viability counter screen (AID 1346798); further: series mostly up to about 92 µM; nearly all actives have a fitted effect of over 50% in size
Outline: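 PR-UAS-bla HEK293T cells, 3,000/well in 2% charcoal-stripped FBS medium, dosed with compounds plus R5020 agonist and incubated 16 h at 37C. Viability then measured in the same wells by CellTiter-Glo luminescence after 30 min at RT.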

[4] = qHTS assay to identify small molecule antagonists of the TGF-beta/Smad signaling pathway - cell viability counter screen (AID 1346824); further: nearly all actives have a fitted effect of over 50% in size
Outline: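 Cytotoxicity counter-screen run in the same wells as the beta-lactamase Smad reporter read: CellTiter-Glo luminescence after 30 min at room temperature. HEK 293T SBE-bla cells had 5 hr compound exposure at 37 C with TGF-beta1 (0.25 ng/mL stock).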

[5] = qHTS assay to identify small molecule agonists of the TGF-beta/Smad signaling pathway - cell viability counter screen (AID 1346829); further: top concentration of the series differs between compounds; nearly all actives have a fitted effect of over 45% in size
Outline: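 After overnight seating at 37 C and 5% CO2, reporter cells got compounds for 5 hr and FRET substrate for 2 hr; cell viability then came from CellTiter-Glo luminescence.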

[6] = qHTS assay to identify small molecule agonists of the TGF-beta/Smad signaling pathway (AID 1346859; active means well fitted activation curve with a large enough effect in the signal ratio in the repeat runs, not every such curve was filed as active; the % refers to the signal ratio; further: series mostly up to about 77 µM)
Outline: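 SBE-bla HEK293T cells plated overnight, then compound exposure for 5 h at 37 C. Beta-lactamase reporter read with LiveBLAzer B/G FRET substrate after 2 h at room temperature, fluorescence at 405 nm excitation, 460/530 nm emission.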

[7] = biological target: Thyrotropin-releasing hormone receptor (Homo sapiens) (UniProt P34981); assay: qHTS assay to identify small molecule antagonists of the thyrotropin-releasing hormone receptor (TRHR) signaling pathway (AID 1346877; active means well fitted inhibition curve with a large enough effect in the repeat runs, not every such curve was filed as active; further: series mostly up to about 51 µM)
Outline: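 Screening used HEK293 cells engineered with TRHR, with a brief 5 min room-temperature compound exposure preceding addition of TRH to 1 nM. The read-out was kinetic calcium-dye fluorescence, concentration-response from 15 doses in triplicate.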

[8] = biological target: Thyrotropin-releasing hormone receptor (Homo sapiens) (UniProt P34981); assay: qHTS assay to identify small molecule agonists of the thyrotropin-releasing hormone receptor (TRHR) signaling pathway (AID 1346891; calls by dose curve; further: series mostly up to about 58 µM)
Outline: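 HEK293 cells expressing TRHR plated 18 h at 37 C/5% CO2, calcium dye-loaded 2 h at 37 C, then compound added (agonist mode); kinetic calcium fluorescence read 3 min at 1 s intervals; 15 concentrations in triplicate.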

[9] = qHTS assay to identify small molecule agonists of the progesterone receptor (PR) signaling pathway - cell viability counter screen (AID 1346799; calls by dose curve; further: nearly all actives have a fitted effect of over 45% in size)
Outline: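 Counter screen in the PR-UAS-bla HEK293T wells (2% charcoal-stripped FBS, 16 h compound exposure at 37 C) after the bla read. CellTiter-Glo added, 30 min at room temperature, luminescence read as cell viability.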

[10] = Human pregnane X receptor (PXR) small molecule agonists, qHTS cell viability counter screen (AID 1346977); further: nearly all actives have a fitted effect of over 50% in size
Outline: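 PXR-Luc HepG2 cells (2,000/well, 5% charcoal-stripped FBS) preincubated 5 hr, then exposed to compounds 24 hr at 37 C. Viability read in the same wells by CellTiter-Fluor fluorescence, reagent added at 23 hr, 1 hr incubation.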

Measured: Potency

Sequence of Progesterone receptor (Homo sapiens) (P06401 whole entry, looked up): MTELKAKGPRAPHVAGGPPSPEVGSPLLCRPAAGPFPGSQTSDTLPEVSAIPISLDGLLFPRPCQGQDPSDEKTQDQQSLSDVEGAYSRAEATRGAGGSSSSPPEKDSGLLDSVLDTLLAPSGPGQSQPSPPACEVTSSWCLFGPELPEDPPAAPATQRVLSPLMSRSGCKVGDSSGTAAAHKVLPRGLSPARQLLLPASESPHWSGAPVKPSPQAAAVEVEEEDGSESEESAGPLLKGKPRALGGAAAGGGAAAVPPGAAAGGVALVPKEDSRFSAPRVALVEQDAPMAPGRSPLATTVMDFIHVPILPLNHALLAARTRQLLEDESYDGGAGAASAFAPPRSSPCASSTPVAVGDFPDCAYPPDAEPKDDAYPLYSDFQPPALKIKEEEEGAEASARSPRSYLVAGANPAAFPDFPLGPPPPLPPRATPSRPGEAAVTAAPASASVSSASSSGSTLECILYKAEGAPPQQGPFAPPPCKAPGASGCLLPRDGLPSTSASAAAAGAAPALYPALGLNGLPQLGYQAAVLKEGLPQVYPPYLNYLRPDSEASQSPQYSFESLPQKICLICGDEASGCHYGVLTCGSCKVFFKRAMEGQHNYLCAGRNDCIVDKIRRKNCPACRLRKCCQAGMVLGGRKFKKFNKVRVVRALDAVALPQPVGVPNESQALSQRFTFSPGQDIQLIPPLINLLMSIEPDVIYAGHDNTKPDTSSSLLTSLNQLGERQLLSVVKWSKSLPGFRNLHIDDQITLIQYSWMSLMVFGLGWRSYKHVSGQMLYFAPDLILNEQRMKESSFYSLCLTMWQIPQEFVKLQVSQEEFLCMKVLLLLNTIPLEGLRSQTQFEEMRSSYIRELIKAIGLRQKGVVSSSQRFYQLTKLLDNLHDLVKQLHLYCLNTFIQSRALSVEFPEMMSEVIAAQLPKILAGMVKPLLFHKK
Sequence of Thyrotropin-releasing hormone receptor (Homo sapiens) (P34981 whole entry, looked up): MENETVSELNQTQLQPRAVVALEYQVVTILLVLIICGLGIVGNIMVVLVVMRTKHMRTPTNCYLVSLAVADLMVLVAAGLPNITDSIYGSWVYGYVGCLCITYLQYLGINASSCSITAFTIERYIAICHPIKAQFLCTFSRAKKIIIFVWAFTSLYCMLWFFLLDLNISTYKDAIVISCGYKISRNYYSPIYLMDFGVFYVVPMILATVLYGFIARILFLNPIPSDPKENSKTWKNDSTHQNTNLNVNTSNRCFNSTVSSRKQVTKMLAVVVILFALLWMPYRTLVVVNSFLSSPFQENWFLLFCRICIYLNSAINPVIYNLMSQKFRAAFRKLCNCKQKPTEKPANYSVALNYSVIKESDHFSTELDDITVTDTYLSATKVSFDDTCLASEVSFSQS

NC(=O)NS(=O)(=O)c1ccc(Cl)cc1
not listed: [9] | [10]
inactive: all other assays above

CCCCCCn1c(=O)c2c(ncn2C)n(C)c1=O
not listed: [5] | [7] | [8]
inactive: all other assays above

NCCC(O)(P(=O)(O)O)P(=O)(O)O
inactive: [1] | [2] | [3] | [4] | [5] | [6]

CC(C)C(=O)OC/C=C/c1ccccc1
not listed: [5]
inactive: all other assays above

CC(C)(C)C1CCCCC1=O (configuration not stated)
not listed: [4]
inactive: all other assays above

CCN(O)CC
inactive: [1] | [2] | [3] | [4] | [5] | [6]

COC(=O)C(C)O (configuration not stated)
not listed: [5] | [10]
inactive: all other assays above

Cc1nnc(SCC2=C(C(=O)O)N3C(=O)[C@@H](NC(=O)Cn4cnnn4)[C@H]3SC2)s1
not listed: [4] | [10]
inactive: all other assays above

O=C1CCC(C2CCCCC2)CC1
not listed: [9]
inactive: all other assays above

C=CC(C)(O)CC/C=C(\C)CCC=C(C)C (configuration not stated)
not listed: [5]
inactive: all other assays above

CCCC(CCC)(C(=O)OCC)C(=O)OCC
not listed: [4] | [5]
inactive: all other assays above

CCN(CC)CCOc1ccc(Cc2ccccc2)cc1
inactive: [1] | [2] | [3] | [4] | [5] | [6]

CC(=O)N[C@@H](CC(C)C)C(=O)O
not listed: [9] | [10]
inactive: all other assays above

CCCCC1CCC(=O)O1 (configuration not stated)
not listed: [5] | [10]
inactive: all other assays above

CC1(O)CSC(C)(O)CS1 (configuration not stated)
not listed: [9]
inactive: all other assays above

CCCOCCC
not listed: [9]
inactive: all other assays above

CC(C)OC(C)C
not listed: [7] | [8] | [9]
inactive: all other assays above

CCN(CC)CC1CCCCN1CC(=O)N1c2ccccc2C(=O)Nc2cccnc21 (configuration not stated)
not listed: [9]
inactive: all other assays above

CS(=O)(=O)c1ccc([C@@H](O)[C@@H](CF)NC(=O)C(Cl)Cl)cc1
not listed: [9]
inactive: all other assays above
